# Experiments:
# Set-up in all cases: species or system human, MV4-11 + K-562 + COLO205 + SK-N-BE2 + OVCAR-8
# [1] = test system: ABCD3; details: read-out: apparent Kd; compound concentrations: 100 nM and 1000 nM (sheet 'Samples'), CATDS: 4.0800331971119997E-3; n = 1
# [2] = test system: ACOX3; details: read-out: apparent Kd; compound concentrations: 100 nM and 1000 nM (sheet 'Samples'), CATDS: 4.2441767473343E-3; n = 1
# [3] = test system: GRAMD1A; details: read-out: apparent Kd; compound concentrations: 100 nM and 1000 nM (sheet 'Samples'), CATDS: 3.9512769472384501E-3; n = 1
# [4] = test system: MAP3K3; details: read-out: apparent Kd; compound concentrations: 100 nM and 1000 nM (sheet 'Samples'), CATDS: 4.1000911479265297E-3; n = 1
# [5] = test system: PGK1; details: read-out: apparent Kd; compound concentrations: 100 nM and 1000 nM (sheet 'Samples'), CATDS: 0.13034020177251299; n = 1
# [6] = test system: AGPS; details: read-out: apparent Kd; compound concentrations: 100 nM and 1000 nM (sheet 'Samples'), CATDS: 9.2169061942303496E-2; n = 1
# [7] = test system: TTN; details: read-out: apparent Kd; compound concentrations: 100 nM and 1000 nM (sheet 'Samples'), CATDS: 1.2755516587496201E-2; n = 1
# [8] = test system: ACVRL1; details: read-out: apparent Kd; compound concentrations: 100 nM and 1000 nM (sheet 'Samples'), CATDS: 0.20940846784164599; n = 1
# [9] = test system: CLK3; details: read-out: apparent Kd; compound concentrations: 100 nM and 1000 nM (sheet 'Samples'), CATDS: 3.87460825135853E-2; n = 1
# [10] = test system: FN3KRP; details: read-out: apparent Kd; compound concentrations: 100 nM and 1000 nM (sheet 'Samples'), CATDS: 2.5837856545343801E-2; n = 1
# [11] = test system: SNRNP200; details: read-out: apparent Kd; compound concentrations: 100 nM and 1000 nM (sheet 'Samples'), CATDS: 1.8625825044313801E-2; n = 1
# [12] = test system: ACLY; details: read-out: apparent Kd; compound concentrations: 100 nM and 1000 nM (sheet 'Samples'), CATDS: 2.7002269039485799E-2; n = 1
# [13] = test system: GARS; details: read-out: apparent Kd; compound concentrations: 100 nM and 1000 nM (sheet 'Samples'), CATDS: 2.4594129373340799E-2; n = 1
# [14] = test system: PFKP; details: read-out: apparent Kd; compound concentrations: 100 nM and 1000 nM (sheet 'Samples'), CATDS: 2.5253779658022699E-2; n = 1
# [15] = test system: SMG1; details: read-out: apparent Kd; compound concentrations:100 nM and 1000 nM (sheet 'Samples'); n = 1
# [16] = test system: MAP4K4; details: read-out: apparent Kd; compound concentrations: 100 nM and 1000 nM (sheet 'Samples'), CATDS: 1.6227318274317299E-2; n = 1
# [17] = test system: PSMC3; details: read-out: apparent Kd; compound concentrations: 100 nM and 1000 nM (sheet 'Samples'), CATDS: 3.1956932095177297E-2; n = 1
# [18] = test system: RAB14; details: read-out: apparent Kd; compound concentrations: 100 nM and 1000 nM (sheet 'Samples'), CATDS: 3.92328124697153E-2; n = 1
# [19] = test system: SLC25A6;SLC25A4; details: read-out: apparent Kd; compound concentrations: 100 nM and 1000 nM (sheet 'Samples'), CATDS: 2.6658773348472799E-2; n = 1
# [20] = test system: SMC2; details: read-out: apparent Kd; compound concentrations: 100 nM and 1000 nM (sheet 'Samples'), CATDS: 2.55109529885677E-2; n = 1
structure (smiles),measurement,setting,value
Cn1ncc2c(N)ncnc21 [SKF-18267],potency estimated from few doses,[1],1.27 µM
same,potency estimated from few doses,[2],1.16 µM
same,potency estimated from few doses,[3],1.38 µM
same,potency estimated from few doses,[4],1.26 µM
COc1cccc2c(-c3ccncc3)c(-c3ccc(F)cc3)nn12 [GW468513X],potency estimated from few doses,[5],0.0623 µM
COc1ccc(-c2cc3c(N)ncnc3o2)cc1 [GW642138X],potency estimated from few doses,[6],2.18 µM
CCn1c(-c2cccnc2O)nc2cnccc21 [SB-736715],potency estimated from few doses,[7],1.87 µM
FC(F)(F)c1ccc(-c2ncn(CCCN3CCOCC3)c2-c2ccncc2)cc1 [SB-217780],potency estimated from few doses,[8],1.63 µM
NCC(NC(=O)c1cc(-c2cn[nH]c2)c(-c2ccnc3[nH]ccc23)s1)c1ccccc1.NCC(NC(=O)c1cc(-c2cn[nH]c2)c(-c2ccnc3[nH]ccc23)s1)c1ccccc1.O=C(O)C(F)(F)F.O=C(O)C(F)(F)F (centres unmarked) [GSK1325775A],potency estimated from few doses,[9],0.907 µM
CCN(CC)Cc1ccc(Nc2nccc(-c3cnn4ncccc34)n2)cc1 [GW780056X],potency estimated from few doses,[10],0.618 µM
COc1cc(Nc2nccc(-c3cnn4ncccc34)n2)cc(OC)c1 [GW801372X],potency estimated from few doses,[11],1.54 µM
Cl.Cl.NC(CNC(=O)c1cc(Br)c(-c2ccnc3[nH]ccc23)s1)c1ccccc1.NC(CNC(=O)c1cc(Br)c(-c2ccnc3[nH]ccc23)s1)c1ccccc1 (centres unmarked) [GSK1322949A],potency estimated from few doses,[12],1.57 µM
same,potency estimated from few doses,[13],2.03 µM
same,potency estimated from few doses,[14],1.88 µM
CC(=O)N[C@@H](Cc1ccc(OP(=O)(O)O)cc1)C(=O)N[C@H]1CCC(=O)N2CCC[C@@H](C(=O)NCc3ccc(Cl)cc3)N2C1=O [RO0325308-000],potency estimated from few doses,[15],0.121 µM
NS(=O)(=O)c1ccc(NC=C2C(=O)Nc3ccc4ncsc4c32)cc1 [GW589933X],potency estimated from few doses,[16],2.14 µM
Cn1cc(C2=C(c3ccc(OC[C@@H](O)CO)cc3)C(=O)NC2=O)c2ccccc21 [RO3208546-000],potency estimated from few doses,[17],2.09 µM
COc1ccc(Nc2nccc(NCCNC(=O)Nc3cc(C)ccc3C)n2)cc1 [GSK1379899A],potency estimated from few doses,[18],2.28 µM
CCC(CC)(CC)n1cnc2c(N)ncnc21 [SKF-97620],potency estimated from few doses,[19],1.43 µM
same,potency estimated from few doses,[20],1.64 µM

# From article PMC11062922 (Nature Chemical Biology, 2023)
